Consider 84 compounds from PubChem BioAssay AID1259251 (The Scripps Research Institute Molecular Screening Center, 2017).

The campaign covered roughly 30,000 compounds. About 580 (1.9%) were called active. No stated cut-off is given here; in the data, active means inhibition above about 43%; inactive means the rest. The sample as a whole holds a higher share of actives than the screen did.

Sequence of Serine/threonine-protein kinase ULK1 (Homo sapiens) (O75385 whole entry, looked up): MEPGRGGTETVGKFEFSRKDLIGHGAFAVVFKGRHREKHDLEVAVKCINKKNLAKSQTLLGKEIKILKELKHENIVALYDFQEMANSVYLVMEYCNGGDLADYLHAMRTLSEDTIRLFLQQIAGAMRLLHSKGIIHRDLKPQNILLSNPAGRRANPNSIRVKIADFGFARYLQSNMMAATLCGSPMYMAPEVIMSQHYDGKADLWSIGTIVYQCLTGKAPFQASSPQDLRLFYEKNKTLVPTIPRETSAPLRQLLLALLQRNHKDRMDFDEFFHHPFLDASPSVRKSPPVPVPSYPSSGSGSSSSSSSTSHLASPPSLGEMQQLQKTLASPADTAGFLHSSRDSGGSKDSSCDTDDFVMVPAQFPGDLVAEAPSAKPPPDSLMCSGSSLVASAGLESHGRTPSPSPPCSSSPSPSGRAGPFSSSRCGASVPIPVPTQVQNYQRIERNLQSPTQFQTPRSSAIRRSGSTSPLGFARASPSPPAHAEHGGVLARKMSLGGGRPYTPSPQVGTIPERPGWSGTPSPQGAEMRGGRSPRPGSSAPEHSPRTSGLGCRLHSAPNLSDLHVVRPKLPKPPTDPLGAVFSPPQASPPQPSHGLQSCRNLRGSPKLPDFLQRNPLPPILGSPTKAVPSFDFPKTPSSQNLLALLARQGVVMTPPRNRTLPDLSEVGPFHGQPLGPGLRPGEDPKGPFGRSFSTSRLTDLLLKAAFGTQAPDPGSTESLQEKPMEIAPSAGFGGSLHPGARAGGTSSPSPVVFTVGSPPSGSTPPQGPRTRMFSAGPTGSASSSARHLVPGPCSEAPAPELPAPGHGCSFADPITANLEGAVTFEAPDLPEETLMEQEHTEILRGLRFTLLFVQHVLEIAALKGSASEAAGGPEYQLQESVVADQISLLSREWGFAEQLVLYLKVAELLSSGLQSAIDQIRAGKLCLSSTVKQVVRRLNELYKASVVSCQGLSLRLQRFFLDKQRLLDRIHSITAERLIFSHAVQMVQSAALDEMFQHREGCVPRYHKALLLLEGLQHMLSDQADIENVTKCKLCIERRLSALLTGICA

The test concerns the target Serine/threonine-protein kinase ULK1 (Homo sapiens) (UniProt O75385). Put plainly: ULK1 kinase inhibitors, primary screen, biochemical, AlphaScreen (AID 1259251).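 Further: 0% = median of compound wells and 100% = no enzyme.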 To be noted: AlphaScreen Atg13 phosphorylation by ULK1, luminescence; at 5.96 µM; hits give high values. On the technique in general: Bead proximity is the source of the signal in Alpha formats.
For orientation: inhibition means the drop in the measured response relative to a control, in per cent. `COc1ccc(CCNc2nc(Nc3ncccn3)nc3c2ncn3CCN2CCCC2=O)cc1`: the inhibition is 27.6% (inactive).

In the case of `OCCNc1nc(Nc2ccccn2)nc2nc[nH]c12`, the inhibition was 8.19% (inactive). With `COc1ccc(CCNc2cc(-c3csc4ccccc34)ncn2)cc1`, the inhibition is -12% (inactive).

Turning to `OCC1CCCN1c1nc(NC2CCN(Cc3ccccc3)CC2)c2ncn(Cc3ccc(C(F)(F)F)cc3)c2n1` (centres undefined), the inhibition is -14.8% (inactive). For the compound `CN(C)c1cccc(Nc2nc3ccc(C(=O)Nc4ccc(N5CCOCC5)cc4)cc3s2)c1`, the inhibition was 24.1% (inactive).

For the compound `COc1cc2nc(Nc3ccc(-n4ccnc4)cc3)nc(Nc3cc(OC)c(OC)c(OC)c3)c2cc1OC`, the inhibition was -15.5% (inactive).

In the case of `COc1nc(Nc2ccccc2)nc(-c2ccc(C(=O)NC3CC3)cc2)n1`, the inhibition is 22.8% (inactive). As to `Cc1cnc(-c2c(C)nn(C)c2C)nc1NCCN1CCOCC1`, the inhibition is 3.9% (inactive).

Take `CNC(=O)c1cc(F)ccc1Nc1cc(Nc2ccc3[nH]ncc3c2)ncc1C(F)(F)F`: the inhibition is 78.3% (active). The value for `CN(C)c1cccc(Nc2nc(NCCO)c3[nH]cnc3n2)c1` was 15.6% (inactive).

As to `Cc1ncc2c(NCCCN3CCOCC3)nc3ccccc3n12`, the inhibition is 12.3% (inactive). In the case of `c1ccc(CN2CCC(Nc3nc(NCc4ccc5c(c4)OCO5)nc4c3ncn4C3CCCCC3)CC2)cc1`, the inhibition was 1.3% (inactive).

On to `c1cc2c(cc1CNc1nc(Nc3ccc(N4CCOCC4)cc3)c3ncn(C4CCCCC4)c3n1)OCO2`, for which the inhibition was 56.2% (active). With `CCN(CC)C(=O)C1CCCN(c2cc(Nc3ccccc3)nc(N)n2)C1` (centres undefined), the inhibition was 13.1% (inactive). `O=C1CCCN1CCn1cnc2c(NCc3cccc(C(F)(F)F)c3)nc(Nc3nccc4ccccc34)nc21`: the inhibition was -5.58% (inactive).

For the compound `CCCN1CCc2c(sc(N)c2C(=O)OC)C1`, the inhibition is 7.44% (inactive). As to `Cc1ncn(-c2ccc(Nc3nccc(-c4cc(C#N)cc(NC5CCN(C)CC5)c4)n3)cc2)n1`, the inhibition was 3.12% (inactive). Take `CC(C)c1nc2ccc(-c3cn[nH]c3)cc2c(=O)[nH]1`: the inhibition was 69% (active).

Regarding `Cc1ncn(-c2ccc(Nc3ncc(-c4cnn(C)c4)c(-c4cnn(C)c4)n3)cc2)n1`, the inhibition was -7.3% (inactive).

In the case of `O=C(c1ccc(Nc2nccc(-c3ccc4c(=O)[nH]c(C5CC5)nc4c3)n2)cc1)N1CCCC1`, the inhibition is 62.9% (active). With `CC(C)NC(=O)c1cccc(Nc2nccc(-c3ccc4nc(C5CC5)nc(N5CCCC5)c4c3)n2)c1`, the inhibition was -33.9% (inactive). Take `CC(C)(C)c1ccc(S(=O)(=O)NCc2nc(-c3ccncc3)n[nH]2)cc1`: the inhibition was 2.8% (inactive). For `CNC(=O)c1ccccc1Nc1cc(NC(=O)Cc2ccc([N+](=O)[O-])cc2)ncc1C(F)(F)F`, the inhibition is 40.8% (inactive).

`CNC(=O)c1ccccc1Nc1cc(NC(=O)C2(c3ccccc3)CC2)ncc1C(F)(F)F`: the inhibition was -23.5% (inactive). `c1cc(-c2ocnc2-c2ncco2)cc(Nc2ccc(N3CCOCC3)cc2)n1`: the inhibition is -5.51% (inactive).

For `CN1CCN(C(=O)c2ccc(-c3cc(NCc4cccc(C(F)(F)F)c4)ncn3)cc2)CC1`, the inhibition is -4.67% (inactive).

As to `COc1ccc(-c2nc3ncnc(NCCN4CCOCC4)c3[nH]2)cc1`, the inhibition is 0.53% (inactive).

`CNC(=O)c1ccccc1Nc1nc(Nc2ccc(-n3cnc(-c4ccc(C)nc4)n3)cc2)ncc1Cl`: the inhibition was 8.9% (inactive). For the compound `Nc1nc(NCc2cccnc2)nc2c1ncn2-c1ccsc1`, the inhibition was 2.79% (inactive). The value for `COc1ccc2c(c1)CC(C(=O)Nc1ccc(-c3cn[nH]c3)cc1OCCN(C)C)CO2` (centres undefined) was 7.42% (inactive). Consider `COc1ccc2c(c1)CC(C(=O)Nc1nc3ccc(-c4cn[nH]c4C)cc3s1)CO2` (centres undefined), for which the inhibition is -7.18% (inactive). For the compound `N#Cc1cccc(-c2ccnc(Nc3ccc(N4CCOCC4)cc3)n2)c1`, the inhibition is 7.92% (inactive). As to `Cc1cnc(CNc2cc(-c3ccccc3F)nc(C)n2)nc1`, the inhibition was 3.69% (inactive).

Take `Cc1cc(NC2CC2)nc(N2CCCC2CO)n1` (centres undefined): the inhibition was -3.85% (inactive).

In the case of `COc1cccc(CN(CC2CC2)C(=O)Nc2ccc(-c3cn[nH]c3)cc2OC)c1`, the inhibition was -27.8% (inactive). As to `OCC1CCCN1c1nc2ncnc(NC3CC3)c2[nH]1` (centres undefined), the inhibition was 1.11% (inactive). With `O=C(NC1CCN(Cc2ccccc2)CC1)c1ccc(-c2ccccc2)s1`, the inhibition is -15.1% (inactive).

Regarding `COCCNc1cc(-c2ccc(F)cc2)nc(C)n1`, the inhibition is 0.77% (inactive). As to `Nc1nc(NCc2ccccc2)cc(NCc2cccnc2)n1`, the inhibition is -4.44% (inactive). In the case of `CN(C)c1cccc(Nc2nccc(NCc3ccccc3)n2)c1`, the inhibition was 1.8% (inactive).

For the compound `CC1(C(=O)Nc2ccc(-c3cn[nH]c3)cc2)COc2ccccc2C1` (centres undefined), the inhibition was -8.37% (inactive). Turning to `COC(=O)c1ccc(C2Nc3c(C(=O)OC)cccc3C3C=CCC32)cc1` (centres undefined), the inhibition is 7.56% (inactive). The value for `Cn1cc(-c2ccc3cnc(Nc4ccc(-n5cnc(N6CCOCC6)n5)cc4)nc3c2-c2cnn(C)c2)cn1` was 51.5% (active); that for `CCN(C(=O)c1ccc(Br)cc1)c1ccccc1` was 2.64% (inactive); that for `c1coc(-c2ccc3cnc(Nc4ccc(-n5cnc(N6CCOCC6)n5)cc4)nc3c2)n1` was 3.23% (inactive). As for `O=C(NCCc1ccc(O)cc1)c1csc(Nc2cnccn2)n1`, the figure is 12.4% (inactive). The value for `c1ccc(Oc2cc(NC3CC3)ncn2)cc1` was 4.64% (inactive). Regarding `Cc1cnc(Nc2ccc(N3CCOCC3)cc2)nc1Nc1ccccc1-c1ncn[nH]1`, the inhibition is 70.3% (active). On to `COc1cc(Nc2nc(NCc3cccc(C(F)(F)F)c3)c3[nH]cnc3n2)cc(OC)c1OC`, for which the inhibition was 47.7% (active). On to `CCNc1ncc(C)c(NCCc2ccc(OC)cc2)n1`, for which the inhibition is -7.79% (inactive). Regarding `CCN(CC)C(=O)C1CCCN(c2nc3ccc(C(=O)Nc4ccc(NC(C)=O)cc4)cc3s2)C1` (centres undefined), the inhibition is -20.8% (inactive). `O=C(NCc1ccccc1)c1csc(Nc2ccc(N3CCOCC3)cc2)n1`: the inhibition was 25.3% (inactive). Take `COc1cc(C(=O)N2CCOCC2)ccc1Nc1cc(NCc2cccc(S(C)(=O)=O)c2)c(C(F)(F)F)cn1`: the inhibition was -14.6% (inactive). With `Cc1cc(NCc2ccccc2)nc(N2CCN(Cc3ccc4c(c3)OCO4)CC2)n1`, the inhibition was -4.09% (inactive). As for `O=C1CCCN1CCCNc1nc(Nc2cnccn2)nc2nc[nH]c12`, the figure is -13.6% (inactive); as for `CN1CCN(c2ncn(-c3ccc(Nc4nccc(-c5ccc(NS(C)(=O)=O)cc5)n4)cc3)n2)CC1`, 63.3% (active); as for `Cc1nn(C)c(C)c1-c1nc2ccc(C(=O)NCCO)cc2s1`, 1.9% (inactive). Regarding `C1=C2[C@@H](c3ccccc3)N3CCC[C@@H]3[C@H]3CCC[C@@]23OCC1`, the inhibition was -9.95% (inactive). Consider `O=C(NCCc1cccnc1)c1ccc2c(c1)CC(c1nc3ccc(-c4cn[nH]c4)cc3c(=O)[nH]1)CO2` (centres undefined), for which the inhibition was 1.53% (inactive). With `CN(C)c1cc(F)cc(-c2ccnc(Nc3ccc(-n4cnc(N5CCOCC5)n4)cc3)n2)c1`, the inhibition was -12.3% (inactive). Consider `O=C(Nc1ccc2[nH]ncc2c1)c1ccnc(OC2CCN(Cc3ccccc3)CC2)c1`, for which the inhibition is -8.14% (inactive). The value for `CC(=O)c1cccc(-c2nc3c(NCCCN4CCCC4=O)ncnc3n2C(C)C)c1` was 5.85% (inactive).

Regarding `COc1cc(NC(=O)c2ccnc(-c3c(C)noc3C)c2)cc(OC)c1OC`, the inhibition is 3.86% (inactive).

Regarding `COc1ccc(CCNc2nc(-c3ccc(N4CCOCC4)nc3)ncc2C)cc1`, the inhibition is -5.93% (inactive). As to `COc1ccc(CNC(=O)c2c[nH]c3cc(-c4cn[nH]c4)ccc23)cc1`, the inhibition was -3.48% (inactive). For `Oc1c(Cl)cc(Cl)c(Cl)c1Cc1c(O)c(Cl)cc(Cl)c1Cl`, the inhibition is 75.9% (active).

Consider `COc1cc(N2CCOCC2)ccc1Nc1cc(Nc2ccccc2C(N)=O)ccn1`, for which the inhibition was 7.87% (inactive). Turning to `CC(C)N(CCNc1ccnc(Nc2ncccn2)n1)C(C)C`, the inhibition was -7.14% (inactive).

In the case of `O=C(NCCCN1CCCC1=O)C1CCN(c2ccc(Nc3ccc4ncccc4c3)nn2)CC1`, the inhibition was 7.45% (inactive). For `O=C(NCCO)c1cc(Nc2ccc3[nH]ncc3c2)ccn1`, the inhibition is -10.8% (inactive).

As to `CC(C)n1c(-c2csc3ccccc23)nc2c(NCc3ccccc3)ncnc21`, the inhibition is 0% (inactive).

Consider `COc1cc(Nc2ccc(N3CCC(C(=O)NCc4nc5ccccc5[nH]4)CC3)nn2)cc(OC)c1OC`, for which the inhibition is 7.51% (inactive). `O=C(Nc1ccc(N2CCOCC2)cc1)c1ccc2nc(Nc3ccncc3)sc2c1`: the inhibition is 52.9% (active). Consider `CCN(CC)CCNC(=O)c1ccc(Nc2cc(Nc3ccccc3C(=O)NC)c(C(F)(F)F)cn2)nc1`, for which the inhibition was 92.4% (active).

In the case of `O=C(NC1CC1)c1ccc(-c2nccc(NCc3nc4ccccc4[nH]3)n2)cc1`, the inhibition is -2.79% (inactive).

With `O=C(Nc1ccc2[nH]ncc2c1)C1CCN(C(=O)[C@@H](O)c2ccccc2Cl)CC1`, the inhibition is 2.37% (inactive).

`COc1ccc(-n2cc(-c3ccccc3[N+](=O)[O-])cn2)cc1`: the inhibition is -17.3% (inactive). In the case of `O=C(NCc1cccnc1)c1cccc(Nc2ccc(N3CCOCC3)cc2)n1`, the inhibition was 5.75% (inactive). On to `COC1CCN(c2ncn(-c3ccc(Nc4nccc(-c5cncc(N6CCOCC6)c5)n4)cc3)n2)CC1`, for which the inhibition is -6.75% (inactive). As for `O=C(NCc1cccnc1)c1ccnc(NCc2cccnc2)c1`, the figure is 8.32% (inactive); as for `CNC(=O)c1ccccc1Nc1cc(NC(=O)Cc2ccc(F)c(F)c2)ncc1C(F)(F)F`, 32.8% (inactive). As for `Fc1cnc(Nc2ccc(N3CCNCC3)cc2)cc1-n1cnc(Nc2ccccc2)n1`, the inhibition was 90.4% (active). Regarding `COc1cc(Nc2nc(Nc3cc(OC)c(OC)c(OC)c3)c3[nH]cnc3n2)cc(OC)c1OC`, the inhibition was 16.2% (inactive). As to `O=C(Nc1ccc(-c2cn[nH]c2)cc1)C1CCc2ccccc2O1` (centres undefined), the inhibition is 12.4% (inactive).
